# Experiments:
# Assay in all cases: DAPPL (digital affinity profiling via proximity ligation, sequencing); 10 mM Tris-HCl pH 7.5, 50 mM NaCl, 1 mM DTT, 4% glycerol, room temperature, 30 min; GST-TFs on glutathione beads, 16-mer random dsDNA library, 0.1% formaldehyde crosslink after washing; high values mean tight binding
# FLI1 = biological target: T1, FLI1 (Homo sapiens, UniProt Q01543 1-452); settings: protein: recombinant; tags: N-terminal GST; dsDNA, one strand shown
# T1 sequence: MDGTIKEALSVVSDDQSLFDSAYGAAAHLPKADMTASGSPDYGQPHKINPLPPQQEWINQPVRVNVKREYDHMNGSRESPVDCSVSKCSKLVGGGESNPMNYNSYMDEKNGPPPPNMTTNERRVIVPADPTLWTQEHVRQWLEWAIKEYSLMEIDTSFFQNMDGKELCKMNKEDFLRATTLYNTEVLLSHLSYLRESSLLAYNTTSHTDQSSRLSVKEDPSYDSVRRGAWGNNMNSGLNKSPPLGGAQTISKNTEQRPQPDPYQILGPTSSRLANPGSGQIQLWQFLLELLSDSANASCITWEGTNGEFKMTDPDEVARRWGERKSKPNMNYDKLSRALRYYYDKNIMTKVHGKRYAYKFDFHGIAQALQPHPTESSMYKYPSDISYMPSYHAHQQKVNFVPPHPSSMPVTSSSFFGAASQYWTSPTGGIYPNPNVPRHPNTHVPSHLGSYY
# Summary of the method: (§1)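 Beads coated with glutathione captured GST-fused human transcription factors that had been expressed in yeast, and the factors were then given DNA barcodes and pooled with a tag-only sample. The pools were incubated with 200 nmole of a random double-stranded 16-mer DNA library in Tris/NaCl/DTT/glycerol buffer for 30 min at room temperature, washed, crosslinked with 0.1% formaldehyde and proximity-ligated with BsaI/T4 ligase at 37 °C for 1 h. PCR amplification and Illumina NextSeq500 sequencing came last. Binding signal is each hexamer's read frequency for a factor divided by its frequency for the tag-only sample.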
# ELK1 = biological target: T2, ELK1 (Homo sapiens, UniProt P19419 1-428); settings: protein: recombinant; tags: N-terminal GST; dsDNA, one strand shown
# T2 sequence: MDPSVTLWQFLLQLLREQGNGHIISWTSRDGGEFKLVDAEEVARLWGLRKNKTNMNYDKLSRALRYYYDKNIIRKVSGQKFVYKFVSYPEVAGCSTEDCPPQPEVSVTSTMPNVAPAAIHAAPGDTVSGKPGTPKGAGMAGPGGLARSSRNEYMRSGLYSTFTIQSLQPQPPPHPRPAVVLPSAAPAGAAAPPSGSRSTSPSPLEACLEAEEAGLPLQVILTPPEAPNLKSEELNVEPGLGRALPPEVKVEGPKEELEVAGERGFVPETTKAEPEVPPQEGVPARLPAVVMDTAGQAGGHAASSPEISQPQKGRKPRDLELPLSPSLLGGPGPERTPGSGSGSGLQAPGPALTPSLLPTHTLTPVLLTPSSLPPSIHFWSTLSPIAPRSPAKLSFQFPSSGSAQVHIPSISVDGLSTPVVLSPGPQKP
# Summary of the method: as §1
# GABPA = biological target: T3, GABPA (Homo sapiens, UniProt Q06546 1-454); settings: protein: recombinant; tags: N-terminal GST; dsDNA, one strand shown
# T3 sequence: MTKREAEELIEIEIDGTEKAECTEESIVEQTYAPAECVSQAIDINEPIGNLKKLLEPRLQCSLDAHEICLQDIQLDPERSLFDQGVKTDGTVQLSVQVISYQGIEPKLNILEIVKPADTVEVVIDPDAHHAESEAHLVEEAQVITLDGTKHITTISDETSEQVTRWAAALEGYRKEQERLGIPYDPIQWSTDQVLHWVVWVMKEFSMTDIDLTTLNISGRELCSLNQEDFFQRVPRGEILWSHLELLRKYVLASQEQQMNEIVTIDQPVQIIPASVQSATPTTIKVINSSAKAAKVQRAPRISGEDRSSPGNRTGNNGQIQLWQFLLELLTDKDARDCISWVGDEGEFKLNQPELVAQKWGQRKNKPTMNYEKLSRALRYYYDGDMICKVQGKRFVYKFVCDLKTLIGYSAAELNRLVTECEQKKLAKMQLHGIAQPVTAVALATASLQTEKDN
# Summary of the method: as §1
# ERG = biological target: T4, ERG (Homo sapiens, UniProt P11308 1-479); settings: protein: recombinant; tags: N-terminal GST; dsDNA, one strand shown
# T4 sequence: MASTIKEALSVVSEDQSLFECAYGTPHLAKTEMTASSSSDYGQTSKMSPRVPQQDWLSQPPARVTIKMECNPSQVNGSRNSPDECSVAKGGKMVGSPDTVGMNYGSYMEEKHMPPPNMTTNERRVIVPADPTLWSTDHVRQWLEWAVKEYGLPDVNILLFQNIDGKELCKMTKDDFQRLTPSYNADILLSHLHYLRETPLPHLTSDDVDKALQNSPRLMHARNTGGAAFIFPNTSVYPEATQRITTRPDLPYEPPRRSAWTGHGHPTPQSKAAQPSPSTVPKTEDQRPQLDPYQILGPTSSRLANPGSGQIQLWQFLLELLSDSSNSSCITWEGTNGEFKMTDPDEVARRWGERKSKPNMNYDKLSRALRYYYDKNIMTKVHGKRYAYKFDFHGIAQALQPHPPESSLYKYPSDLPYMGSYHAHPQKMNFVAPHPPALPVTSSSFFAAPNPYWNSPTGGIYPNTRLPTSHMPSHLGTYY
# Summary of the method: as §1
# ELF1 = ELF1 (Homo sapiens, UniProt P32519 1-619); settings: protein: recombinant; tags: N-terminal GST; dsDNA, one strand shown
# Chain of ELF1 (P32519 whole entry): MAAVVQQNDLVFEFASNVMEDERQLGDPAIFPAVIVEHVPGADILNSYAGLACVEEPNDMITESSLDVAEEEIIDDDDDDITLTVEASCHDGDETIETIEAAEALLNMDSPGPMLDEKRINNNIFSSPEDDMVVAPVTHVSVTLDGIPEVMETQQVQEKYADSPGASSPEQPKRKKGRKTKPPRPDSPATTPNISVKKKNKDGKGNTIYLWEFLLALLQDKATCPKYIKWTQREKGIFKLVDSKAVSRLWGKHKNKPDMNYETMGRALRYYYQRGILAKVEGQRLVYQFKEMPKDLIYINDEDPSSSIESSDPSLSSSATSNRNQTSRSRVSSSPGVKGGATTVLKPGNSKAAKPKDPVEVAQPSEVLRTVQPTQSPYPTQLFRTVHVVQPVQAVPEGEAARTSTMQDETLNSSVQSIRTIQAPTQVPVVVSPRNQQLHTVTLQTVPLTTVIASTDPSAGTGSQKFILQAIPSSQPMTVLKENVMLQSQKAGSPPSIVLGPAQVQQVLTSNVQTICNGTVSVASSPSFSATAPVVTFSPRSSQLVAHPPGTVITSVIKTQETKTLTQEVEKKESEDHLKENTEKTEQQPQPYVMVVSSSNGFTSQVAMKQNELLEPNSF
# Summary of the method: as §1
# EHF = biological target: T5, EHF (Homo sapiens, UniProt Q9NZC4 1-300); settings: protein: recombinant; tags: N-terminal GST; dsDNA, one strand shown
# T5 sequence: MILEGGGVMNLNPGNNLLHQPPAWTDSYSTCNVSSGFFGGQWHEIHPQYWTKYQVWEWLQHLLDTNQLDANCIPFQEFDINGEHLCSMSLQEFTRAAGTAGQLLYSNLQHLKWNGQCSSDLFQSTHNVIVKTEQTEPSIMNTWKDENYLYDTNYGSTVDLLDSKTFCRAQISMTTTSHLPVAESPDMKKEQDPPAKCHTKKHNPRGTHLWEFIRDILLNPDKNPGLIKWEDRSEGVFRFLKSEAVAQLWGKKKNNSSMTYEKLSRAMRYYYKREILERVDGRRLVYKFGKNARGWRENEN
# Summary of the method: as §1
# SPI1 = SPI1 (Homo sapiens, UniProt P17947 1-270); settings: protein: recombinant; tags: N-terminal GST; dsDNA, one strand shown
# Summary of the method: as §1
# SPIB = SPIB (Homo sapiens, UniProt Q01892 1-262); settings: protein: recombinant; tags: N-terminal GST; dsDNA, one strand shown
# Chain of SPIB (Q01892 whole entry): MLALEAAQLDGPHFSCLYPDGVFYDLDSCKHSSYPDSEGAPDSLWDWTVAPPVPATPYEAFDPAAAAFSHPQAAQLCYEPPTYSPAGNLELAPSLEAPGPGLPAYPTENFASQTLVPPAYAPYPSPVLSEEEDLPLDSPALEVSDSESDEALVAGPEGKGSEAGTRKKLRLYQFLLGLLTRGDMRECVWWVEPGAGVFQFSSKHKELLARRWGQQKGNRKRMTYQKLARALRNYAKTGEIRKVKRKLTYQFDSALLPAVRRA
# Summary of the method: as §1
# ELK3 = biological target: T6, ELK3 (Homo sapiens, UniProt P41970 1-407); settings: protein: recombinant; tags: N-terminal GST; dsDNA, one strand shown
# T6 sequence: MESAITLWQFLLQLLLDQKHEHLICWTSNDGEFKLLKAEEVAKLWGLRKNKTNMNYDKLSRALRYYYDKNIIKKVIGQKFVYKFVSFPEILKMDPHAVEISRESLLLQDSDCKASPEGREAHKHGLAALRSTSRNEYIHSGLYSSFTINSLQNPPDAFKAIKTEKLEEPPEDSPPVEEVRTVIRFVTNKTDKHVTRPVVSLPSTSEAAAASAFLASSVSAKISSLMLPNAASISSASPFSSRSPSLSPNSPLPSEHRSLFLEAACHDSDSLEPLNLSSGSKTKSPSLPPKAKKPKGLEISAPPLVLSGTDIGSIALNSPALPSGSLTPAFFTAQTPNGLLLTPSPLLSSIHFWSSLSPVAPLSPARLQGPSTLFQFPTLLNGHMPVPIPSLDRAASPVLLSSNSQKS
# Summary of the method: as §1
# FEV = biological target: T7, FEV (Homo sapiens, UniProt Q99581 1-238); settings: protein: recombinant; tags: N-terminal GST; dsDNA, one strand shown
# T7 sequence: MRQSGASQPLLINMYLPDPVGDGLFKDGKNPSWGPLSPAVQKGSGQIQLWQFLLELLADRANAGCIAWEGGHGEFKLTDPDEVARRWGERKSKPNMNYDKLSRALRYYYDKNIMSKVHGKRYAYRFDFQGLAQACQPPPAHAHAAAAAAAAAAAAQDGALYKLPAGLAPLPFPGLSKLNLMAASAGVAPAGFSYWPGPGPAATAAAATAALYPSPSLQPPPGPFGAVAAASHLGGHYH
# Summary of the method: as §1
# ETV5 = ETV5 (Homo sapiens, UniProt P41161 1-510); settings: protein: recombinant; tags: N-terminal GST; dsDNA, one strand shown
# Chain of ETV5 (P41161 whole entry): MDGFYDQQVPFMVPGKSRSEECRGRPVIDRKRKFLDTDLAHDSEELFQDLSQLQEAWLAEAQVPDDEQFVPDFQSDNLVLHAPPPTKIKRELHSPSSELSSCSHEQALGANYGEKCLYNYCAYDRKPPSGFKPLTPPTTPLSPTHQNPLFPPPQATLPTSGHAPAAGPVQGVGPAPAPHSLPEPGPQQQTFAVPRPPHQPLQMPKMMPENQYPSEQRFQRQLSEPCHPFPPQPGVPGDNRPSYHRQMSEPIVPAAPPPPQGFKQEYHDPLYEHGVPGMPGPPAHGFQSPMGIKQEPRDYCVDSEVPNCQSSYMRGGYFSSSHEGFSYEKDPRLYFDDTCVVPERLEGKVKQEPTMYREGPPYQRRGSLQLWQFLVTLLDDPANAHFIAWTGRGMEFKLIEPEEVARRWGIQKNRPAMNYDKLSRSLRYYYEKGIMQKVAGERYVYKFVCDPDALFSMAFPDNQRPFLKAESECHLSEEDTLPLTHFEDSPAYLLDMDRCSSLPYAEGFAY
# Summary of the method: as §1
# HSF1 = HSF1 (Homo sapiens, UniProt Q00613 1-529); settings: protein: recombinant; tags: N-terminal GST; chain copies: 3; dsDNA, one strand shown
# Chain of HSF1 (Q00613 whole entry): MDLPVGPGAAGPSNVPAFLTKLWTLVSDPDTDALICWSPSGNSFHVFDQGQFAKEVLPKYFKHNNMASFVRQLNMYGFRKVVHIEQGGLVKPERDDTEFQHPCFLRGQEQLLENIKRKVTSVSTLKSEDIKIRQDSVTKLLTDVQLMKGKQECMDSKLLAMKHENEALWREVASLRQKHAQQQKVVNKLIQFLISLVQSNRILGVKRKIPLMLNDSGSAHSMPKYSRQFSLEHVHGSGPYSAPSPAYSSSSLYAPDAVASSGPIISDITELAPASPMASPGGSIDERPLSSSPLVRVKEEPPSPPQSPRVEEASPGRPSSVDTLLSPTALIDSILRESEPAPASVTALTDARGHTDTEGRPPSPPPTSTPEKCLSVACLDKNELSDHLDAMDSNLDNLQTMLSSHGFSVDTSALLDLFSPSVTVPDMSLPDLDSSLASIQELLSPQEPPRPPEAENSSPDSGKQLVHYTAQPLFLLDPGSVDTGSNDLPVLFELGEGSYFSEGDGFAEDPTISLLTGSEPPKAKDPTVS
# Summary of the method: as §1
# SPIC = biological target: T8, SPIC (Homo sapiens, UniProt Q8N5J4 1-248); settings: protein: recombinant; tags: N-terminal GST; dsDNA, one strand shown
# T8 sequence: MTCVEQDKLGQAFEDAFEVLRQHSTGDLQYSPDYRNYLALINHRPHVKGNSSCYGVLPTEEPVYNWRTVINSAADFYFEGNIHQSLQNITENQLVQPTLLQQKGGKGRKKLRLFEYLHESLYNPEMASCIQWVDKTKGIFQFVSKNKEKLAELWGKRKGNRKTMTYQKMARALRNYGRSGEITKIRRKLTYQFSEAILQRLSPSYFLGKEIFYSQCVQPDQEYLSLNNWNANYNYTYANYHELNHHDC
# Summary of the method: as §1
# ELF4 = ELF4 (Homo sapiens, UniProt Q99607 1-663); settings: protein: recombinant; tags: N-terminal GST; dsDNA, one strand shown
# Chain of ELF4 (Q99607 whole entry): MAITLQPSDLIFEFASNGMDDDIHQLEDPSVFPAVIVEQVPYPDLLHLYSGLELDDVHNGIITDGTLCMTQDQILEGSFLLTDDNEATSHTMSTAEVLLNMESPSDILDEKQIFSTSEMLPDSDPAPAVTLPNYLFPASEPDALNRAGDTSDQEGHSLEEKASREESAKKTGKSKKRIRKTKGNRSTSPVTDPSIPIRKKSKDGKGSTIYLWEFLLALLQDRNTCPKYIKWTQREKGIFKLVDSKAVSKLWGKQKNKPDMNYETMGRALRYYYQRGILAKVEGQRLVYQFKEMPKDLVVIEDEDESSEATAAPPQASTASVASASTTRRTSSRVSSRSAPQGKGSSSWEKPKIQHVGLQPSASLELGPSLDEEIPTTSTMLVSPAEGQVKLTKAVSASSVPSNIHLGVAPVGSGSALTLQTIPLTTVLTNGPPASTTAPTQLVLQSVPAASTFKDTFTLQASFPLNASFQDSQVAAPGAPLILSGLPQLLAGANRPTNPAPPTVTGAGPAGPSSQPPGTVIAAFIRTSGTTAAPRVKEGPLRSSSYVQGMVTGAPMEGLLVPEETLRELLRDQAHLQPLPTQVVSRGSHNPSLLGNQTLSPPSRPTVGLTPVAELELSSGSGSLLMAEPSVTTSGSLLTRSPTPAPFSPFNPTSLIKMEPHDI
# Summary of the method: as §1
# ELK4 = biological target: T9, ELK4 (Homo sapiens, UniProt P28324-2 1-405); settings: protein: recombinant; tags: N-terminal GST; dsDNA, one strand shown
# T9 sequence: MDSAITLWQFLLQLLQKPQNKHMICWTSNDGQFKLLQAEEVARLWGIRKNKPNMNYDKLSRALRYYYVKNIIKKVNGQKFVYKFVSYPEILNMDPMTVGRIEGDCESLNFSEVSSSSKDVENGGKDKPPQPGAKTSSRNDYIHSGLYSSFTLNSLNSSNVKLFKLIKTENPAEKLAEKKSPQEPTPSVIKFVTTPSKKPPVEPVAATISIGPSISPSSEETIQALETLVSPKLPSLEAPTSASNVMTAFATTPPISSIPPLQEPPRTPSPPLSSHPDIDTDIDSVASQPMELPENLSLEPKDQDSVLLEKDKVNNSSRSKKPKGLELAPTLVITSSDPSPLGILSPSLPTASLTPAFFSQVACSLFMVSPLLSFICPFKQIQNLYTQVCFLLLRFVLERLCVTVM
# Summary of the method: as §1
# ETV2 = biological target: T10, ETV2 (Homo sapiens, UniProt O00321 1-342); settings: protein: recombinant; tags: N-terminal GST; dsDNA, one strand shown
# T10 sequence: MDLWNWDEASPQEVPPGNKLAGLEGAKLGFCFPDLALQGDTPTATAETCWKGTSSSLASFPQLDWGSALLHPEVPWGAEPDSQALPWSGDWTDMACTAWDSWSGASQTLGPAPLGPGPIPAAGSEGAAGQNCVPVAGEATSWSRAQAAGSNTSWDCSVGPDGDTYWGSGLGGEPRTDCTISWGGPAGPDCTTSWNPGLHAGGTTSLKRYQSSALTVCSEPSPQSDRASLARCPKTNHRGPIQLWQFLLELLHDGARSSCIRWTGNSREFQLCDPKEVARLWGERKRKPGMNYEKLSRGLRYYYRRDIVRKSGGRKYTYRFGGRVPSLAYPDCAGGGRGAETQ
# Summary of the method: as §1
# ELF3 = biological target: T11, ELF3 (Homo sapiens, UniProt P78545 1-371); settings: protein: recombinant; tags: N-terminal GST; dsDNA, one strand shown
# T11 sequence: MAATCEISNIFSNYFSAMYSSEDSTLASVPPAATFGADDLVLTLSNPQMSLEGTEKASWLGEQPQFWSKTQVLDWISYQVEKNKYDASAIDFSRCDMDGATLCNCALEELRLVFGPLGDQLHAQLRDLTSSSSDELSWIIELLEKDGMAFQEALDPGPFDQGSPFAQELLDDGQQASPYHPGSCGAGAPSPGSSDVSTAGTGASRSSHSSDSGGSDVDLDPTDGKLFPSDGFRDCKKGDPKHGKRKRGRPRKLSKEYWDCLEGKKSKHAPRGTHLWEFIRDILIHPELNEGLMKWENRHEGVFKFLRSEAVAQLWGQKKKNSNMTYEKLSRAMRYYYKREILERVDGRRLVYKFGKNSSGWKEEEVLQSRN
# Summary of the method: as §1
# CRX = CRX (Homo sapiens, UniProt O43186 1-299); settings: protein: recombinant; tags: N-terminal GST; dsDNA, one strand shown
# Chain of CRX (O43186 whole entry): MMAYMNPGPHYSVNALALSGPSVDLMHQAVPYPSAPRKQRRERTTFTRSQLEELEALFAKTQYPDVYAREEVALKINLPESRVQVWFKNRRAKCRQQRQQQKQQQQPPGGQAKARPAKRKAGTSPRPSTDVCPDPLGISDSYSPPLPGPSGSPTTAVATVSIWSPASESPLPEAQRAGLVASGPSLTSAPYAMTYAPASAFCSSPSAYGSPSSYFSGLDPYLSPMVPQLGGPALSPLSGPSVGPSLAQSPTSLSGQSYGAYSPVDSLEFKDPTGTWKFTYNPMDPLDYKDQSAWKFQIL
# Summary of the method: as §1
# ETV1 = ETV1 (Homo sapiens, UniProt P50549 1-477); settings: protein: recombinant; tags: N-terminal GST; dsDNA, one strand shown
# Chain of ETV1 (P50549 whole entry): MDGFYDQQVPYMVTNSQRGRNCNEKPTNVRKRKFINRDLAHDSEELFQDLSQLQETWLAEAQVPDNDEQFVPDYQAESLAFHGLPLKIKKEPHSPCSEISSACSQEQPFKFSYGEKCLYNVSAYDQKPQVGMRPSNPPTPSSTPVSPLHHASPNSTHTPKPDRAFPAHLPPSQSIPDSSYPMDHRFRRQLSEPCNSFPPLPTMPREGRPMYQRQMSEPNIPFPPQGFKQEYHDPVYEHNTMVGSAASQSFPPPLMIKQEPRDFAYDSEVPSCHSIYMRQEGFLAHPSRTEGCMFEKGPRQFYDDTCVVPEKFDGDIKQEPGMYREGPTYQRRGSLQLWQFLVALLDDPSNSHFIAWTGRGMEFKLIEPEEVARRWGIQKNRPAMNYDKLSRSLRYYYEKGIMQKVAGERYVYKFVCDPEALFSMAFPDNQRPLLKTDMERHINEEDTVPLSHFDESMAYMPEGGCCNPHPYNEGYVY
# Summary of the method: as §1
sequence,measurement,setting,value
TTTGCT,binding signal,FLI1,"1.25 fold enrichment (6-mer frequency, TF over GST control)"
same,binding signal,ELK1,"1.17 fold enrichment (6-mer frequency, TF over GST control)"
same,binding signal,GABPA,"1.29 fold enrichment (6-mer frequency, TF over GST control)"
same,binding signal,ERG,"1.18 fold enrichment (6-mer frequency, TF over GST control)"
same,binding signal,ELF1,"1.21 fold enrichment (6-mer frequency, TF over GST control)"
same,binding signal,EHF,"1.18 fold enrichment (6-mer frequency, TF over GST control)"
same,binding signal,SPI1,"1.21 fold enrichment (6-mer frequency, TF over GST control)"
same,binding signal,SPIB,"1.24 fold enrichment (6-mer frequency, TF over GST control)"
same,binding signal,ELK3,"1.25 fold enrichment (6-mer frequency, TF over GST control)"
same,binding signal,FEV,"1.16 fold enrichment (6-mer frequency, TF over GST control)"
same,binding signal,ETV5,"1.2 fold enrichment (6-mer frequency, TF over GST control)"
same,binding signal,HSF1,"1.47 fold enrichment (6-mer frequency, TF over GST control)"
same,binding signal,SPIC,"1.22 fold enrichment (6-mer frequency, TF over GST control)"
same,binding signal,ELF4,"1.27 fold enrichment (6-mer frequency, TF over GST control)"
same,binding signal,ELK4,"1.36 fold enrichment (6-mer frequency, TF over GST control)"
same,binding signal,ETV2,"1.39 fold enrichment (6-mer frequency, TF over GST control)"
same,binding signal,ELF3,"1.33 fold enrichment (6-mer frequency, TF over GST control)"
same,binding signal,CRX,"1.45 fold enrichment (6-mer frequency, TF over GST control)"
same,binding signal,ETV1,"1.18 fold enrichment (6-mer frequency, TF over GST control)"

# Reference: article PMC7862700, “An all-to-all approach to the identification of sequence-specific readers for epigenetic DNA modifications on cytosine”
